Measured values: PubChem BioAssay
“And” between values parts separate entries of the source, which are not always exact repeats. Equal entries are not always repeated. The source made the active and inactive calls. Unless noted, the rule behind the calls is not given here.

Tests used:
[1] = resazurin metabolic signal in HepG2 cells – cell-based, resazurin fluorescence, 24 h, PK04 Diversity Set, profiling panel (AID 1172); settings: HepG2 viability, higher = more signal; note: test concentration not given here
[2] = budding yeast growth changes without added modifier – OD600, strain BY4716, 24 h, basal condition, primary screen (AID 1173); settings: S. cerevisiae BY4716 growth, OD600, 24 h; higher = more signal, called active from +8 up or from −8 down
[3] = viability profiling in MM1S myeloma cells – cell-based, resazurin fluorescence, basal, 24 h, PK04 Diversity Set, profiling panel (AID 1174); settings: higher = more signal, called active from +8 up or from −8 down;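 note: MM1S multiple myeloma cell line; test concentration not given here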
[4] = molecular target: Dihydroorotate dehydrogenase (quinone), mitochondrial (Plasmodium falciparum (isolate 3D7)) (UniProt Q08210); experiment: inhibition of P. falciparum DHODH – biochemical, C-terminal His tag, absorbance 600 nm, primary screen (AID 1175); settings: PfDHODH enzyme, DCIP absorbance 600 nm; higher = more signal, called active from +8 up or from −8 down;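 note: recombinant parasite enzyme with a five histidine tag at its C terminus; test concentration not given here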
[5] = inhibition of PAO1 biofilm formation – strain PAO1, LB-PBS medium, absorbance 600 nm, primary screen (AID 1176); note: test concentration not given here; settings: P. aeruginosa PAO1 growth/biofilm, A600, 12 h; higher = more signal
[6] = growth modulation of vineyard yeast isolate – strain RM11-1a, OD600, basal, 24 h, primary screen (AID 1177);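 note: cultures grown under basal conditions with no added stressor; test concentration not given here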; settings: S. cerevisiae RM11-1a growth, OD600, 24 h; higher = more signal, called active from +8 up or from −8 down
[7] = growth of efflux-deficient E. coli DRC39 – strain DRC39, OD650, 24 h, E. coli filamentation inducers, primary screen (AID 1178);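 note: growth measured as culture turbidity by optical density at 650 nm; test concentration not given here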; settings: E. coli DRC39 acrAB, higher = more signal, called active from +8 up or from −8 down
[8] = growth of efflux-deficient E. coli DRC39 – strain DRC39, OD650, 48 h, E. coli filamentation inducers, primary screen (AID 1179);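 note: screen aims at cell division blockers that make cells filament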; settings: E. coli DRC39 delta-acrAB growth, higher = more signal, called active from +8 up or from −8 down
[9] = viability profiling in RPMI8226 myeloma cells – cell-based, resazurin fluorescence, basal, 24 h, PK04 Diversity Set, profiling panel (AID 1180); settings: higher = more signal;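 note: RPMI8826 multiple myeloma cell line at 5000 cells per well; test concentration not given here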
[10] = molecular target: E3 ubiquitin-protein ligase XIAP (Homo sapiens) (UniProt P98170); experiment: small molecules binding XIAP protein – biophysical, small-molecule microarray, fluorescence 635 nm, primary screen (AID 1181); settings: higher = more signal;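 note: score merges 667 nm emission and signal to noise over triplicate slides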
Sequence of E3 ubiquitin-protein ligase XIAP (Homo sapiens) (P98170 whole entry, looked up): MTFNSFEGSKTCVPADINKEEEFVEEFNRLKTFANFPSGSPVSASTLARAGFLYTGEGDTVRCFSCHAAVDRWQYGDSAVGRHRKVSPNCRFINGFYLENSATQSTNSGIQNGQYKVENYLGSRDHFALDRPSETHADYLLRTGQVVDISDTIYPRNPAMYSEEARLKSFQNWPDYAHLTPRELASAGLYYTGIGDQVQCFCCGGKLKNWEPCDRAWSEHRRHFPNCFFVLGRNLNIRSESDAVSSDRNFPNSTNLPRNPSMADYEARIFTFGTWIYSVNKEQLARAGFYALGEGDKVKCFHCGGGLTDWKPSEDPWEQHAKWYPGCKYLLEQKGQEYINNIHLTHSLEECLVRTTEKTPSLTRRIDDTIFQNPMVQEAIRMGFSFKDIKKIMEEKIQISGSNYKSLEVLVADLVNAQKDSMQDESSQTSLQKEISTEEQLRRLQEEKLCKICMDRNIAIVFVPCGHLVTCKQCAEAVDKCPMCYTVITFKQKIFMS

Sequence of Dihydroorotate dehydrogenase (quinone), mitochondrial (Plasmodium falciparum (isolate 3D7)) (Q08210 whole entry, looked up): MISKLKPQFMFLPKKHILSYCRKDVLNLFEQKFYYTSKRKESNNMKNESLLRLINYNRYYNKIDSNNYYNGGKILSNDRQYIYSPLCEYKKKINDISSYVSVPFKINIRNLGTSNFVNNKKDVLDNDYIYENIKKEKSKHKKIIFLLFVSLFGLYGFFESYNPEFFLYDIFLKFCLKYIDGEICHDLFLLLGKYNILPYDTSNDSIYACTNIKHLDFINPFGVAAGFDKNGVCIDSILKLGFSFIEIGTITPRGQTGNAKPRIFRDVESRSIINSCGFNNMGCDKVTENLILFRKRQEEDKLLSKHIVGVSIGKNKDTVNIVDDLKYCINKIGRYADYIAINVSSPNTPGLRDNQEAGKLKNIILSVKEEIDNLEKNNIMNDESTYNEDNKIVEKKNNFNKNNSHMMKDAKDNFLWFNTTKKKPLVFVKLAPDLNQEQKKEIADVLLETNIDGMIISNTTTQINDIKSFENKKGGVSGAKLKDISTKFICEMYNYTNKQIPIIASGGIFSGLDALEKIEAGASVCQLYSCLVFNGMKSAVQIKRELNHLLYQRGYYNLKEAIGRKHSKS

## C=CC[C@H](O)c1ccc(OCCO)cc1
[1]
  z-score: 0.116 and -0.551
[2]
  z-score: -1.47 (inactive) and -1.79 (inactive)
[3]
  z-score: -0.567 (inactive) and -0.911 (inactive)
[4]
  composite z-score: -0.364 (inactive) and -0.704 (inactive)
[5]
  z-score: 0.225 (inactive) and -0.0818 (inactive)
[6]
  z-score: -0.0329 (inactive) and -0.774 (inactive)
[7]
  z-score: 0.375 (inactive) and -0.241 (inactive)
[8]
  z-score: 0.333 (inactive) and -0.405 (inactive)
[9]
  z-score: -0.535 and 0.0681
[10]
  composite z-score: 0.0697 and -0.152

## COC(=O)C1=C(C)N(Cc2ccccc2)C2=C(C(=O)c3ccccc3)[C@H](c3ccccc3)[C@@](O)(C(=O)OC)C(=O)N2[C@@H]1c1ccccc1
[1]
  z-score: 0.291 and 0.302
[2]
  z-score: -1.07 (inactive) and -0.683 (inactive)
[3]
  z-score: -1.34 (inactive) and -0.716 (inactive)
[4]
  composite z-score: 0.382 (inactive) and -0.214 (inactive)
[5]
  z-score: 0.875 (inactive) and -0.0538 (inactive)
[6]
  z-score: 1.27 (inactive) and 0.504 (inactive)
[7]
  z-score: 1.17 (inactive) and 0.312 (inactive)
[8]
  z-score: 0.592 (inactive) and 0.607 (inactive)
[9]
  z-score: -0.56 and -0.7
[10]
  composite z-score: 0.0399 and -0.0118

## CC(C)OC(=O)C=C1C[C@@H](c2cccc(C(F)(F)F)c2)O[C@@H](c2cccc(C(F)(F)F)c2)O1
[1]
  z-score: -0.115 and 0.0158
[2]
  z-score: 0.308 (inactive) and 0.626 (inactive)
[3]
  z-score: -1.7 (inactive) and 0.108 (inactive)
[4]
  composite z-score: -2.02 (inactive) and -2.59 (inactive)
[5]
  z-score: 0.834 (inactive) and 0.269 (inactive)
[6]
  z-score: 0.69 (inactive) and -0.0601 (inactive)
[7]
  z-score: -0.169 (inactive) and -0.948 (inactive)
[8]
  z-score: 1.04 (inactive) and 0.509 (inactive)
[9]
  z-score: -0.899 and 0.393
[10]
  composite z-score: -0.195 and 0.163

## CCCNC(=O)OC[C@H]1O[C@H](CCON=C(C)CCN2CCc3nc(-c4ccccc4)c(-c4ccccc4)cc3C2)C=C[C@@H]1Oc1ccc(OC)cc1
[1]
  z-score: 0.0965
[2]
  z-score: -0.238 (inactive)
[3]
  z-score: -0.53 (inactive)
[4]
  composite z-score: 0.672 (inactive)
[5]
  z-score: 0.347 (inactive)
[6]
  z-score: 1.13 (inactive)
[7]
  z-score: 0.324 (inactive)
[8]
  z-score: -1.58 (inactive)
[9]
  z-score: 0.0105
[10]
  composite z-score: -0.193

## CC(C)=NOC[C@@H](O)COCc1ccco1
[1]
  z-score: -0.907
[2]
  z-score: 0.14 (inactive)
[3]
  z-score: -1.09 (inactive)
[4]
  composite z-score: 0.102 (inactive)
[5]
  z-score: -0.324 (inactive)
[6]
  z-score: 0.534 (inactive)
[7]
  z-score: 0.745 (inactive)
[8]
  z-score: 0.41 (inactive)
[9]
  z-score: -1.11
[10]
  composite z-score: 0.0576

## COC(=O)C1=C(C)N(Cc2ccccc2)[C@]23O[C@](C(=O)OC)(C(=O)N2[C@@H]1c1ccccc1)[C@H]1C(=O)N(c2ccccc2)C(=O)[C@H]13
[1]
  z-score: 0.652 and 1.12
[2]
  z-score: -1.07 (inactive) and -1.3 (inactive)
[3]
  z-score: 0.965 (inactive) and -0.165 (inactive)
[4]
  composite z-score: -0.047 (inactive) and -0.335 (inactive)
[5]
  z-score: -0.2 (inactive)
[6]
  z-score: -0.215 (inactive) and 0.133 (inactive)
[7]
  z-score: -0.308 (inactive) and 0.166 (inactive)
[8]
  z-score: -0.306 (inactive) and 0.155 (inactive)
[9]
  z-score: 0.709 and 0.102
[10]
  composite z-score: -0.0346 and -0.316

## Cc1ccc(S(=O)(=O)N[C@@H]2COC(=O)CC=C[C@@H](C)[C@@H]3C=C[C@H](O)[C@@H](COC(=O)CC=C[C@H]2C)O3)cc1
[1]
  z-score: -0.29 and 0.458
[2]
  z-score: -0.595 (inactive) and 0.228 (inactive)
[3]
  z-score: -0.0856 (inactive) and 0.441 (inactive)
[4]
  composite z-score: 0.178 (inactive) and -4.95 (inactive)
[5]
  z-score: -0.212 (inactive) and -0.0781 (inactive)
[6]
  z-score: -0.169 (inactive) and -0.14 (inactive)
[7]
  z-score: 0.245 (inactive) and -1.15 (inactive)
[8]
  z-score: 0.0957 (inactive) and -0.599 (inactive)
[9]
  z-score: -0.541 and 0.341
[10]
  composite z-score: -0.138 and -0.124

## CCOC(=O)C[C@H]1[C@H](OC(=O)c2ccccc2-c2ccccc2)[C@@H](NC(=O)c2ccccc2)c2cc(OCCCO)ccc2N1C(=O)c1ccc2ccccc2n1
[1]
  z-score: 0.578 and -0.48
[2]
  z-score: -0.602 (inactive) and 1.01 (inactive)
[3]
  z-score: 0.602 (inactive) and -0.924 (inactive)
[4]
  composite z-score: 0.139 (inactive) and -0.264 (inactive)
[5]
  z-score: -0.152 (inactive) and 0.432 (inactive)
[6]
  z-score: -0.26 (inactive) and -0.698 (inactive)
[7]
  z-score: 1.39 (inactive) and -0.851 (inactive)
[8]
  z-score: 0.845 (inactive) and -0.687 (inactive)
[9]
  z-score: -0.236 and -0.847
[10]
  composite z-score: -0.227 and 0.0451
